# Results from the supplement of paper PMC4022240.
# ± gives the standard deviation.
# What was measured:
# Test in all cases: peptide microarray binding signal (635 nm), min-max normalized on array (fraction of array maximum); higher = stronger binding
# [1] = target: T1, HaloTag-ATRX ADD domain (163-292)
# T1 chain: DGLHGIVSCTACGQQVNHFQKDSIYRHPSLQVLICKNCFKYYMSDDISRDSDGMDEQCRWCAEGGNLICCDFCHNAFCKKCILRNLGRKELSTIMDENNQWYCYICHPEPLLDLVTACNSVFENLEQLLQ
# In short: (§1)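 Two probe formats were used for 1 h at 4°C: biotin-labelled HaloTag reader fusions (10 nM to 1 μM) with streptavidin-Alexa Fluor 647, and rabbit histone antibodies (1:10,000 to 1:2,000) with anti-rabbit Alexa 647. Both were applied to nitrocellulose arrays of histone 13-mer peptide–cellulose conjugates printed in triplicate with a Cy3 tracer and blocked overnight at 4°C. Signal was read at 635 nm and misprints at 532 nm on an Axon GenePix 4000B. Binding signal is expressed as the triplicate-spot mean intensity, min-max scaled for each library.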
# [2] = target: HaloTag-ING2 PHD (mouse Ing2 200-280)
# In short: as §1
# [3] = target: anti-H3K4me3 antibody ab8580
# In short: as §1
# [4] = target: anti-H3K9me3 antibody ab8898
# In short: as §1
# [5] = peptide region: H3 112-124, peptide modifications: H3K122me1, binder concentration: 1:2,000 dilution
# [6] = peptide region: H3 112-124, peptide modifications: H3K122me1, binder concentration: 1:10,000 dilution
# [7] = peptide region: H4 1-13, binder concentration: 1:2,000 dilution
# [8] = peptide region: H4 1-13, binder concentration: 1:10,000 dilution
# [9] = peptide region: H4 1-13, peptide modifications: H4K5ac H4K8ac, binder concentration: 1:2,000 dilution
# [10] = peptide region: H4 1-13, peptide modifications: H4K5ac H4K8ac, binder concentration: 1:10,000 dilution
# [11] = peptide region: H4 1-13, peptide modifications: H4R3me2a, binder concentration: 1:2,000 dilution
# [12] = peptide region: H4 1-13, peptide modifications: H4R3me2a, binder concentration: 1:10,000 dilution
# [13] = peptide region: H4 1-13, peptide modifications: H4R3me1, binder concentration: 1:2,000 dilution
# [14] = peptide region: H4 1-13, peptide modifications: H4R3me1, binder concentration: 1:10,000 dilution
# [15] = peptide region: H3 112-124, peptide modifications: H3K122me2, binder concentration: 1:2,000 dilution
# [16] = peptide region: H3 112-124, peptide modifications: H3K122me2, binder concentration: 1:10,000 dilution
# [17] = peptide region: H4 1-13, peptide modifications: H4K8ac H4K12ac, binder concentration: 1:2,000 dilution
# [18] = peptide region: H4 1-13, peptide modifications: H4K8ac H4K12ac, binder concentration: 1:10,000 dilution
# [19] = peptide region: H4 1-13, peptide modifications: H4K5ac, binder concentration: 1:2,000 dilution
# [20] = peptide region: H4 1-13, peptide modifications: H4K5ac, binder concentration: 1:10,000 dilution
# [21] = peptide region: H4 1-13, peptide modifications: H4K8ac, binder concentration: 1:2,000 dilution
# [22] = peptide region: H4 1-13, peptide modifications: H4K8ac, binder concentration: 1:10,000 dilution
# [23] = peptide region: H4 1-13, peptide modifications: H4S1ph H4K5ac, binder concentration: 1:2,000 dilution
# [24] = peptide region: H4 1-13, peptide modifications: H4S1ph H4K5ac, binder concentration: 1:10,000 dilution
binder,measurement,setting,value
IHAKRVTIMPKDI [H3 112-124 I H A K R V T I M P Kme D I],peptide microarray binding signal,"[1]; peptide region: H3 112-124, peptide modifications: H3K122me1, binder concentration: 50 nM",0.00429 ± 0.00037
same,peptide microarray binding signal,"[1]; peptide region: H3 112-124, peptide modifications: H3K122me1, binder concentration: 500 nM",0.0122 ± 0.0011
same,peptide microarray binding signal,"[2]; peptide region: H3 112-124, peptide modifications: H3K122me1, binder concentration: 10 nM",0.0077 ± 0.0008
same,peptide microarray binding signal,"[2]; peptide region: H3 112-124, peptide modifications: H3K122me1, binder concentration: 100 nM",0.00602 ± 0.00041
same,peptide microarray binding signal,[3]; [5],0.00168 ± 0.00019
same,peptide microarray binding signal,[3]; [6],0.00348 ± 0.0013
same,peptide microarray binding signal,[4]; [5],0.00251 ± 0.00011
same,peptide microarray binding signal,[4]; [6],0.00144 ± 5.1e-05
SGRGKGGKGLGKG [H4 1-13 S G R G K G G K G L G K G],peptide microarray binding signal,"[1]; peptide region: H4 1-13, binder concentration: 50 nM",0.00834 ± 0.00028
same,peptide microarray binding signal,"[1]; peptide region: H4 1-13, binder concentration: 500 nM",0.018 ± 0.0011
same,peptide microarray binding signal,"[2]; peptide region: H4 1-13, binder concentration: 10 nM",0.0037 ± 0.00019
same,peptide microarray binding signal,"[2]; peptide region: H4 1-13, binder concentration: 100 nM",0.00928 ± 0.00099
same,peptide microarray binding signal,[3]; [7],0.000189 ± 2e-06
same,peptide microarray binding signal,[3]; [8],0.00417 ± 0.00056
same,peptide microarray binding signal,[4]; [7],0.00211 ± 0.00074
same,peptide microarray binding signal,[4]; [8],0.00306 ± 0.00014
SGRGKGGKGLGKG [H4 1-13 S G R G Kac G G Kac G L G K G],peptide microarray binding signal,"[1]; peptide region: H4 1-13, peptide modifications: H4K5ac H4K8ac, binder concentration: 50 nM",0.00737 ± 0.00034
same,peptide microarray binding signal,"[1]; peptide region: H4 1-13, peptide modifications: H4K5ac H4K8ac, binder concentration: 500 nM",0.0151 ± 0.00043
same,peptide microarray binding signal,"[2]; peptide region: H4 1-13, peptide modifications: H4K5ac H4K8ac, binder concentration: 10 nM",0.00746 ± 6.7e-05
same,peptide microarray binding signal,"[2]; peptide region: H4 1-13, peptide modifications: H4K5ac H4K8ac, binder concentration: 100 nM",0.0206 ± 0.0023
same,peptide microarray binding signal,[3]; [9],0.00177 ± 8.8e-05
same,peptide microarray binding signal,[3]; [10],0.00285 ± 8.8e-05
same,peptide microarray binding signal,[4]; [9],0.00068 ± 7.5e-05
same,peptide microarray binding signal,[4]; [10],0.00156 ± 5.5e-05
SGRGKGGKGLGKG [H4 1-13 S G Rme2a G K G G K G L G K G],peptide microarray binding signal,"[1]; peptide region: H4 1-13, peptide modifications: H4R3me2a, binder concentration: 50 nM",0.0021 ± 9.6e-06
same,peptide microarray binding signal,"[1]; peptide region: H4 1-13, peptide modifications: H4R3me2a, binder concentration: 500 nM",0.00305 ± 6.3e-05
same,peptide microarray binding signal,"[2]; peptide region: H4 1-13, peptide modifications: H4R3me2a, binder concentration: 10 nM",0.00269 ± 4e-05
same,peptide microarray binding signal,"[2]; peptide region: H4 1-13, peptide modifications: H4R3me2a, binder concentration: 100 nM",0.00404 ± 9.1e-05
same,peptide microarray binding signal,[3]; [11],0.000227 ± 4.2e-06
same,peptide microarray binding signal,[3]; [12],0.000856 ± 2.3e-05
same,peptide microarray binding signal,[4]; [11],1.51e-05 ± 1.7e-07
same,peptide microarray binding signal,[4]; [12],0.000577 ± 1.2e-05
SGRGKGGKGLGKG [H4 1-13 S G Rme G K G G K G L G K G],peptide microarray binding signal,"[1]; peptide region: H4 1-13, peptide modifications: H4R3me1, binder concentration: 50 nM",0.00483 ± 0.00013
same,peptide microarray binding signal,"[1]; peptide region: H4 1-13, peptide modifications: H4R3me1, binder concentration: 500 nM",0.00838 ± 0.0007
same,peptide microarray binding signal,"[2]; peptide region: H4 1-13, peptide modifications: H4R3me1, binder concentration: 10 nM",0.00477 ± 0.00017
same,peptide microarray binding signal,"[2]; peptide region: H4 1-13, peptide modifications: H4R3me1, binder concentration: 100 nM",0.0127 ± 0.0019
same,peptide microarray binding signal,[3]; [13],0.00125 ± 0.00022
same,peptide microarray binding signal,[3]; [14],0.0012 ± 1.2e-05
same,peptide microarray binding signal,[4]; [13],0.000544 ± 6.8e-05
same,peptide microarray binding signal,[4]; [14],0.00115 ± 2e-05
IHAKRVTIMPKDI [H3 112-124 I H A K R V T I M P Kme2 D I],peptide microarray binding signal,"[1]; peptide region: H3 112-124, peptide modifications: H3K122me2, binder concentration: 50 nM",0.0047 ± 8.8e-05
same,peptide microarray binding signal,"[1]; peptide region: H3 112-124, peptide modifications: H3K122me2, binder concentration: 500 nM",0.0148 ± 0.00039
same,peptide microarray binding signal,"[2]; peptide region: H3 112-124, peptide modifications: H3K122me2, binder concentration: 10 nM",0.00567 ± 0.00021
same,peptide microarray binding signal,"[2]; peptide region: H3 112-124, peptide modifications: H3K122me2, binder concentration: 100 nM",0.0168 ± 0.0034
same,peptide microarray binding signal,[3]; [15],0.000906 ± 6e-05
same,peptide microarray binding signal,[3]; [16],0.000799 ± 8.3e-06
same,peptide microarray binding signal,[4]; [15],0.00287 ± 0.00058
same,peptide microarray binding signal,[4]; [16],0.00121 ± 2.4e-05
SGRGKGGKGLGKG [H4 1-13 S G R G K G G Kac G L G Kac G],peptide microarray binding signal,"[1]; peptide region: H4 1-13, peptide modifications: H4K8ac H4K12ac, binder concentration: 50 nM",0.00188 ± 7.5e-05
same,peptide microarray binding signal,"[1]; peptide region: H4 1-13, peptide modifications: H4K8ac H4K12ac, binder concentration: 500 nM",0.00533 ± 0.00034
same,peptide microarray binding signal,"[2]; peptide region: H4 1-13, peptide modifications: H4K8ac H4K12ac, binder concentration: 10 nM",0.00179 ± 0.0001
same,peptide microarray binding signal,"[2]; peptide region: H4 1-13, peptide modifications: H4K8ac H4K12ac, binder concentration: 100 nM",0.00255 ± 6.4e-05
same,peptide microarray binding signal,[3]; [17],0.00017 ± 6.4e-06
same,peptide microarray binding signal,[3]; [18],0.000799 ± 1.7e-05
same,peptide microarray binding signal,[4]; [17],0.000438 ± 8.5e-06
same,peptide microarray binding signal,[4]; [18],0.000577 ± 1.2e-05
SGRGKGGKGLGKG [H4 1-13 S G R G Kac G G K G L G K G],peptide microarray binding signal,"[1]; peptide region: H4 1-13, peptide modifications: H4K5ac, binder concentration: 50 nM",0.00201 ± 2.4e-05
same,peptide microarray binding signal,"[1]; peptide region: H4 1-13, peptide modifications: H4K5ac, binder concentration: 500 nM",0.00524 ± 0.00032
same,peptide microarray binding signal,"[2]; peptide region: H4 1-13, peptide modifications: H4K5ac, binder concentration: 10 nM",0.00197 ± 5.8e-05
same,peptide microarray binding signal,"[2]; peptide region: H4 1-13, peptide modifications: H4K5ac, binder concentration: 100 nM",0.00659 ± 0.00054
same,peptide microarray binding signal,[3]; [19],0.000585 ± 1.1e-05
same,peptide microarray binding signal,[3]; [20],0.000571 ± 1.1e-05
same,peptide microarray binding signal,[4]; [19],0.000302 ± 1.2e-05
same,peptide microarray binding signal,[4]; [20],0.000404 ± 4.4e-06
SGRGKGGKGLGKG [H4 1-13 S G R G K G G Kac G L G K G],peptide microarray binding signal,"[1]; peptide region: H4 1-13, peptide modifications: H4K8ac, binder concentration: 50 nM",0.00248 ± 2.9e-05
same,peptide microarray binding signal,"[1]; peptide region: H4 1-13, peptide modifications: H4K8ac, binder concentration: 500 nM",0.00481 ± 8.5e-05
same,peptide microarray binding signal,"[2]; peptide region: H4 1-13, peptide modifications: H4K8ac, binder concentration: 10 nM",0.002626 ± 1.5e-05
same,peptide microarray binding signal,"[2]; peptide region: H4 1-13, peptide modifications: H4K8ac, binder concentration: 100 nM",0.00546 ± 0.00011
same,peptide microarray binding signal,[3]; [21],0.000434 ± 1.2e-05
same,peptide microarray binding signal,[3]; [22],0.000628 ± 6.7e-06
same,peptide microarray binding signal,[4]; [21],9.06e-05 ± 3.5e-06
same,peptide microarray binding signal,[4]; [22],0.000346 ± 3.8e-06
SGRGKGGKGLGKG [H4 1-13 Sph G R G Kac G G K G L G K G],peptide microarray binding signal,"[1]; peptide region: H4 1-13, peptide modifications: H4S1ph H4K5ac, binder concentration: 50 nM",0.00348 ± 3.8e-05
same,peptide microarray binding signal,"[1]; peptide region: H4 1-13, peptide modifications: H4S1ph H4K5ac, binder concentration: 500 nM",0.0117 ± 0.00091
same,peptide microarray binding signal,"[2]; peptide region: H4 1-13, peptide modifications: H4S1ph H4K5ac, binder concentration: 10 nM",0.001373 ± 8.3e-06
same,peptide microarray binding signal,"[2]; peptide region: H4 1-13, peptide modifications: H4S1ph H4K5ac, binder concentration: 100 nM",0.00269 ± 6.7e-05
same,peptide microarray binding signal,[3]; [23],0.000208 ± 2.2e-06
same,peptide microarray binding signal,[3]; [24],0.000856 ± 8.9e-06
same,peptide microarray binding signal,[4]; [23],0.000362 ± 6.3e-06
same,peptide microarray binding signal,[4]; [24],0.000692 ± 7.3e-06
